# This excerpt belongs to a sample that is enriched for hits.
# Tg IFNy HTS: T. gondii growth inhibition under IFN-gamma; Toxoplasma gondii growth in IFN-gamma-treated host cells; active compounds read low; activity change, negative = inhibition, % (no concentration beside the values); hit rate 3.8% among 69,000; in the data active means activity change below about -70%, passing the limit was not always enough;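 further: host cells are HeLa cells infected with Toxoplasma gondii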
# The depositor's hits bear a star.
SMILES,Tg IFNy HTS
O=c1[nH]c2ccccc2c(O)c1-c1nc(-c2cccs2)no1,-9
Cn1ccnc1CN1CCN(C(=O)c2nccc3ccccc23)CC1,-29
CCOCCN1C[C@@H](C(=O)NCCc2cccs2)C[C@@H]2OCC[C@@H]21,-9
Cc1ccc(C(=O)O)cc1NC(=O)c1cccs1,-3
CCOC(=O)NC(Nc1cc(C)on1)(C(F)(F)F)C(F)(F)F,94
Cc1ccc(CNC(=O)Cn2ncc3c(N4CCN(c5ccccn5)CC4)ncnc32)cc1,-97*
Cc1nc(=O)[nH]c(C)c1CCC(=O)N1CCCC2(CN(C)C(=O)O2)C1 (centres undefined),22
N#Cc1c(-c2ccccc2)cc(-c2ccc(Cl)cc2)nc1N,10
COC(=O)c1cccc(NC(=O)Nc2ccc(-c3nc(-c4ccccc4)co3)cc2)c1,57
c1csc(CN2CCC3(CC2)CCN(CC2CC2)C3)n1,-13
COc1cccc(S(=O)(=O)N2CCCc3c(OC)nn(C)c3C2)c1,-9
Cc1nc(NC(=O)c2cnccn2)ccc1Br,455
Cc1cc(C)cc(NC(=O)N2CCC(c3nc(C(=O)N(C)C)c(C)o3)CC2)c1,-5
O=C(Nc1ccc(Cl)cc1Cl)Nc1ccccc1C(=O)NCCN1CCNC1=O,-51
O=C(c1cccc(Cn2cccn2)c1)N1CC[C@@H](c2ccc(F)cc2)[C@H](O)C1,-4
Cn1cc(C[C@H]2[C@@H](O)CCN2C(=O)Cc2cccc(F)c2)cn1,23
CC(=O)Nc1ccccc1,-14
Cc1cc2ccccc2n1CCC(=O)N1CCC2(CC1)CNC(=O)C2,4
CCN1CCC2(CC1)OC(=O)C(C)=C2C(=O)NCCCc1ccccc1,64
COc1cc2c(cc1OC)CN(CCc1ccc(NC(=O)c3cccc4c(=O)c5cccc(OC)c5[nH]c34)cc1)CC2,-84*
O=C(Nc1ccccc1)c1c(O)c2cccnc2n(-c2cccc(F)c2)c1=O,49
COC(=O)C1(C)CCN(c2nc(-c3cccnc3)nc3c2cnn3C)CC1,-41
COc1ccccc1-n1cc(CNC2CCSC2)cn1 (centres undefined),5
CN(C)C(=O)[C@H]1C[C@@H]2OCC[C@@H]2N(Cc2ccoc2)C1,-44
Cc1cc(C)n(-c2cc(C(=O)NCc3cc(=O)[nH]c(N4CCOCC4)n3)ccc2C)n1,33
SMILES,Tg IFNy HTS
Cc1ccc(N2CCC3(CC2)CN(CCO)Cc2ccccc23)nn1,-17
COc1cc(C(=O)NCCc2csc(-c3ccc(F)cc3)n2)cc(OC)c1OC,32
Cc1noc(C)c1CN1CCCn2nnc(COCCO)c2C1,-5
C[C@@H]1CCCCO[C@@H](CN(C)Cc2ccncc2)[C@@H](C)CN([C@@H](C)CO)C(=O)c2cc(NS(=O)(=O)c3ccc(Cl)cc3)ccc2O1,50
COc1ccc2[nH]c3c(c2c1)CCNC3=O,-89*
CCOc1ccccc1NC(=O)NCC(c1cccnc1)c1c[nH]c2ccccc12 (centres undefined),165
O=C1NN=CC1CCCNC(=S)Nc1cccc(C(F)(F)F)c1 (centres undefined),13
CCOc1ccc(NC(=O)c2cnc3ccccc3n2)cc1,67
COc1cccc(S(=O)(=O)N2CCCCN3[C@H](CO)[C@H](c4ccc(C#CCC(C)C)cc4)[C@H]3C2)c1,-81*
Cn1ccnc1C(=O)N[C@@H]1CN(C(N)=O)[C@H]2CCCO[C@@H]12,-7
NS(=O)(=O)c1ccc(NC(=O)c2ccc(-c3cc(Cl)ccc3Cl)o2)cc1,-100*
COc1ccc(Br)cc1S(=O)(=O)Oc1ccccc1NC(C)=O,1
CC1=C(C(=O)Nc2ccc(Cl)c(Cl)c2)C2(CCN(Cc3ccccc3)CC2)OC1=O,-93*
O=C(Cn1ncc2c(N3CCN(c4ccccc4)CC3)ncnc21)Nc1cccc(F)c1,-85*
COc1ccc2nc(Cl)c(CNCc3ccccc3F)c(N3CCOCC3)c2c1,-99*
COc1c(C)cc(-c2cncc(C(N)=O)c2)cc1C,-5
Cc1nonc1CN(C)c1nc(-c2cccnc2)nc2c1CCNC2,-13
CCC(CC)C(=O)Nc1c[nH]c(=O)[nH]c1=O,-7
Cc1nc(CC(=O)N2CCCC2c2ccc3c(NCc4ccccc4)n[nH]c3n2)cs1 (centres undefined),-76*
Cc1cc2cc3c(cc2n2c(=O)n(Cc4ccccn4)nc12)OCO3,-45
COc1cc2oc(-c3ccc(O)cc3)cc(=O)c2c(OC)c1O,-82*
Cn1ncc(Cl)c1-c1cc(C(=O)N[C@H](CN)Cc2ccc(F)c(F)c2)oc1Cl,-81*
Cc1ccc(-c2nc(CNS(=O)(=O)c3ccccc3)c(C)o2)cc1,32
Cc1nc2c(c(=O)[nH]1)CCN(Cc1cccn1Cc1ccccc1F)C2,15
